Most compounds without a hit are left out; they make up all but 3.8% or so of the library.
mIDH1 inhibitor = qHTS for Inhibitors of mutant isocitrate dehydrogenase 1 (IDH1): qHTS; Isocitrate dehydrogenase [NADP] cytoplasmic (Homo sapiens), O75874; IDH1-R132H enzyme, NADPH consumption, diaphorase/resazurin fluorescence; Potency, µM (highest dose often 76.6 µM), inactives show top-dose activity change, negative = inhibition, actives largely listed as inhibitors; hit rate 0.093% among 390,000; AID 602179, 2012; also: % is scaled to controls: 0 for no effect and ±100 for the full control effect; nearly all actives have a fitted effect of over 65% in size
Target sequence (O75874 whole entry R132H, stated change not applied): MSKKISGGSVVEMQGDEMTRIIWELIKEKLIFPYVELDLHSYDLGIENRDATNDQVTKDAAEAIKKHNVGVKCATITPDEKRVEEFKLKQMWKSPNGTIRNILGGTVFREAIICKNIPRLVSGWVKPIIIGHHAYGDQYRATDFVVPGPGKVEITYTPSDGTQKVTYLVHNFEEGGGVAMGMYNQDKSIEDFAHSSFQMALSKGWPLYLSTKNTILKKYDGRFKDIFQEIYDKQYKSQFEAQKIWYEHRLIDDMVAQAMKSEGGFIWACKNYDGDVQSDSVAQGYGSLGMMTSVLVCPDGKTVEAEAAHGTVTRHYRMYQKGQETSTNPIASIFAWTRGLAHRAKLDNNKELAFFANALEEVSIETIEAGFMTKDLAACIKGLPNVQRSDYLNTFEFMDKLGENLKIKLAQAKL
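IDH1-R132H (0.5 ug/mL dispensed) in pH 7.5 Tris buffer was preincubated 30 min with compound, then given a substrate mix of 0.016 mM NADPH and 2 mM alpha-KG for 80 min at room temperature; remaining NADPH was read by diaphorase/resazurin fluorescence.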
ELG1 repair inh = qHTS screen for small molecules that inhibit ELG1-dependent DNA repair in human embryonic kidney (HEK293T) cells expressing luciferase-tagged ELG1; HEK293T ELG1-luciferase reporter, luminescence, 16 h; DNA damage induced by 5-fluorouridine; Potency, µM (top dose mostly 46.1 µM), for inactives: at the highest dose activity change, negative = inhibition, most hits filed as inhibitors; hit rate 2.3% among 330,000; AID 504467, 2011; also: % is scaled to controls: 0 for no effect and ±100 for the full control effect; nearly all actives have a fitted effect of over 55% in size
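Step one: seed 2,000 cells per well. Step two: pin-transfer compound or DMSO alongside 5-fluorouridine. Step three: incubate 16 hr, 37 °C, 5% CO2. Step four: add ONE-Glo, wait 30 min, read luminescence.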
A549 viability = Nrf2 qHTS screen for inhibitors: counterscreen for cytotoxicity. A549 ARE-Fluc cells, CellTiter-Fluor viability, 18-24 h. Potency, µM (series often up to 46 µM), for inactives: at the top dose activity change, negative = cytotoxicity, usual class: inhibitors. hit rate 0.16% among 390,000. AID 504648, 2011; also: % is scaled to controls: 0 for no effect and ±100 for the full control effect
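A549 ARE-Fluc cells in 5% FBS OPTI-MEM, 5000 cells/well, rested 2 h then exposed to compounds in concentration-response for 18-24 h at 37 °C. Viability by CellTiter-Fluor fluorescence (Ex 405/Em 525) after 30 min; luciferase luminescence (BugLite, 15 min, RT) read afterwards.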
Nrf2 ARE act = qHTS of Nrf2 Activators; AREc32 ARE-luciferase reporter (MCF7-derived line), luminescence, 24 h; Potency, µM (top dose mostly 46.1 µM), for the others: at the highest dose activation, actives largely listed as activators; hit rate 0.31% among 410,000; AID 624171, 2012; also: % of control where 0% means no effect; nearly all actives have a fitted effect of over 65% in size
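Steps: seed AREc32_Fluc cells (1000/well, 5% FBS OPTI-MEM); incubate overnight at 37 deg C; add 23 nL compound; incubate 24 hr; add Steady-Glo; hold 30 min RT; read luminescence.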
Nrf2 inh = Nrf2 qHTS screen for inhibitors. AID 504444, 2011. hit rate 2.1% among 360,000. A549 ARE-Fluc reporter, luciferase luminescence, 18-24 h. Potency, µM (doses to about 46 µM), inactives show at the highest dose activity change, negative = inhibition, usual class: inhibitors; also: % is scaled to controls: 0 for no effect and ±100 for the full control effect; nearly all actives have a fitted effect of over 60% in size
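A549 ARE_Fluc cells, 5000/well, 5% FBS OPTI-MEM; compounds in dose-response, 18-24 h at 37 °C/5% CO2; CellTiter-Fluor viability read (Ex 405/Em 525), then BugLite luciferase luminescence = Nrf2 activity.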
Starred values were filed as active, the others as inactive; ? = inconclusive; . = no result shown. Calls follow the shape of the dose curve; as a rule, active = well fitted curve in the direction sought with a large enough effect; inconclusive = small, poorly fitted or top-dose-only effect, or another doubt; inactive = no such curve, though single readings can be large; an effect the other way counts as inactive or inconclusive. Potency is read from the fitted curve at half-maximal effect.

SMILES	mIDH1 inhibitor	ELG1 repair inh	A549 viability	Nrf2 ARE act	Nrf2 inh
Cc1cccc(CCNC(=O)C2CCCN(S(=O)(=O)c3cnc[nH]3)C2)c1 (stereo not given)	5%	-1%	-7%	0%	1%
O=C(N/N=C/c1cccnc1)c1cc(-c2ccccc2)nc2ccccc12	7%	?	1%	3%	-15%
CSCCNCc1c(C(=O)N2CCOCC2)nc2c(C)cccn12	2%	7%	4%	0%	7%
COc1cccc(NC(=O)COC(=O)c2cc(S(=O)(=O)N3CCOCC3)ccc2C)c1	5%	16µM*	-4%	0%	-2%
CCCCNC(=O)CCn1ccc2cc(S(=O)(=O)N3CCCC3)ccc21	-7%	6%	-3%	0%	2%
COc1ccc(/C=C2\SC(=S)N(Cc3cccnc3)C2=O)cc1C	4%	?	-1%	?	9%
CC(=O)N1CCC(N(Cc2ccco2)C(=O)Nc2ccc(C)c(Cl)c2)CC1	18%	.	10%	4%	23%
CCOC(=O)[C@H]1[C@H]2COc3cc(OC)ccc3[C@@H]2N2C(=O)CN(CCc3c[nH]c4ccccc34)C(=O)[C@@]12C	2%	-26%	-3%	1%	4%
O=C1Nc2ccccc2C1(O)Cc1ccccn1 (stereo not given)	4%	7%	1%	0%	1%
CCn1cc(C(=O)NC(C)CCc2ccccc2)c(=O)c2cc(S(=O)(=O)N(C)C)ccc21 (stereo not given)	0%	21µM*	2%	6%	-13%
COc1cc(OC)cc(-c2nnc3n2N=C(c2cc(OC)ccc2OC)CS3)c1	.	.	-3%	.	-14%
COCCN(Cc1cc2cc(C)ccc2nc1Cl)C(=O)Nc1ccccc1OC	-1%	21µM*	-1%	0%	?
CSc1ccccc1NC(=O)COc1ccccc1C	4%	?	6%	9%	?
N#Cc1ccccc1NC(=O)COc1ccccc1C(=O)Nc1ccccc1	-4%	21µM*	-1%	6%	-7%
COc1ccc(-c2nnc3n(CCc4ccccc4)c(=O)c4ccccc4n23)c(OC)c1	5%	8.2µM*	-3%	3%	14%
O=C(CCN1C(=O)/C(=C/c2ccccc2Cl)SC1=S)Nc1ccccn1	-3%	19%	4%	4%	16%
COc1cc(CNCc2ccc(OC)c(OC)c2OC)cc(OC)c1	5%	-15%	-4%	0%	9.2µM*
COc1ccc(Oc2c(Cl)cnn(-c3ccc(F)cc3)c2=O)cc1	4%	?	0%	?	.
CCCCNC(=O)CN1C(=O)c2c(c3ccccc3n2C)C1c1ccc(OC)cc1 (stereo not given)	4%	.	-11%	0%	6%
Cc1cc(C(=O)CN2C(=O)C(=O)N(C3CCCC3)C2=O)c(C)n1CCc1ccccc1	1%	-4%	-5%	-1%	18µM*
COc1cc(-c2cc(C(=O)Nc3c(Cl)cc(Cl)cc3Cl)c3ccccc3n2)cc(OC)c1OC	1%	5.2µM*	4%	0%	-14%
COc1cccc(CC(=O)n2nc(N)c3cc4ccc(OC)cc4nc32)c1	10%	9.2µM*	-4%	0%	-25%
CN1CCN(c2ccc(NC(=O)c3cc4ccccc4o3)cc2)CC1	-2%	?	-5%	0%	?
O=c1[nH]c(C2CCN(S(=O)(=O)c3ccc(S(=O)(=O)NC4CC4)cc3)CC2)nc2c1nnn2Cc1ccccc1	1%	18µM*	0%	3%	-13%
COc1cc(Cl)c(C)cc1NC(=O)CSCc1nc(-c2ccc(OC)c(OC)c2)no1	25%	.	-1%	4%	-15%
SMILES	mIDH1 inhibitor	ELG1 repair inh	A549 viability	Nrf2 ARE act	Nrf2 inh
O=C(NCc1cccs1)c1ccc(CSc2nc3cccnc3n2Cc2ccccc2)cc1	-3%	.	-19%	4%	?
Cc1cccc(OCCn2c(NC(=O)c3ccco3)nc3ccccc32)c1	12%	-5%	-4%	5%	18µM*
CCOc1ccc(C(=O)NC(=S)Nc2ccccc2N2CCC(C)CC2)cc1[N+](=O)[O-]	3%	8%	6%	0%	18%
COc1ccc(-n2nc(C(=O)NCC(=O)NCc3ccc(F)cc3)c3ccccc3c2=O)cc1	5%	16µM*	-14%	0%	?
C/C(Cl)=C\Cn1c(Nc2ccccc2)nc2c1c(=O)n(C)c(=O)n2C	-2%	11µM*	-7%	7%	-21%
CCCC1=Nc2cc(C(=O)NCCCOC(C)C)ccc2Sc2ccccc21	-11%	-1%	?	0%	8.2µM*
COc1ccc(-c2cncnc2N)cc1OC	-1%	.	.	-1%	.
CCOC(=O)C(CC(=O)Nc1nc(C(C)=O)c(C)s1)C(C)c1ccccc1 (stereo not given)	-3%	?	4%	1%	-3%
COc1ccccc1Nc1ccc(NC(=O)c2cccc([N+](=O)[O-])c2C)cc1	3%	?	-22%	8%	10µM*
CC(C)(C)OC(=O)N1CCC(c2c(C(=O)Nc3ccc4c(c3)OCCO4)cnn2-c2ccc(F)cc2F)CC1	3%	.	?	0%	-11%
CCCCOc1ccc(C2c3c(-c4ccccc4O)n[nH]c3C(=O)N2Cc2ccncc2)cc1OC (stereo not given)	?	.	-10%	0%	-20%
COCCCNC(=O)c1ccc(Cn2c(=O)c3cccn3c3cccnc32)cc1	1%	.	-2%	2%	-26%
COC(=O)C(C)N(C(=O)c1cccc2ccccc12)c1c(C)cccc1C (stereo not given)	4%	-25%	-11%	-2%	18µM*
Cc1ccc(-n2cc(CN3CCC(O)(c4ccccn4)CC3)c(-c3ccc(F)cc3)n2)cc1	6%	18µM*	?	4%	?
CCOC(=O)c1c(NC(=O)C2=C(C)NC(=S)NC2c2ccc(F)cc2)sc(C)c1C (stereo not given)	0%	7.3µM*	?	0%	-29%
O=C(/C=C/c1cccnc1)c1ccc([N+](=O)[O-])cc1	8%	-10%	5%	4%	13%
COc1ccccc1S(=O)(=O)Nc1ccc2nc(C)sc2c1	-12%	0%	0%	2%	?
COc1ccc(Cc2noc(CN3CCN(c4ccc(Cl)cn4)CC3)n2)cc1OC	6%	?	-12%	0%	26µM*
Cc1cccc(-c2nc3ccccc3n3c(-c4ccccc4)c4c(=O)n(C)c(=O)n(C)c4c23)c1	6%	.	0%	-1%	9%
CCN(CC)c1ccc(/C=N/N2C(=O)c3ccccc3C2=O)c(O)c1	-1%	?	-9%	2%	5%
CC1=C(C(=O)OC(C)C)C(c2ccc(C)o2)C(C(=O)OC(C)C)=C(C)N1	-2%	18µM*	-1%	3%	0%

Source: PubChem BioAssay (National Center for Advancing Translational Sciences (NCATS))
